Source: PubChem BioAssay AID1159580 (chemical genetic matrix, 2015)
Out of some 5,500 compounds screened, about 2,000 (36%) were called active. Inconclusive results (about 18%) are left out. No stated cut-off is given here; in the data, active means normalized growth mostly below about 0.91 (no sharp cut-off); inconclusive means no clear call, values can overlap the other calls; inactive means mostly above about 0.92. This is one part of the list.

Experiment: chemical genetic growth profiling, strain panel (AID 1159580);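 further: tested at 20 µM; growth read once vehicle control cultures reached saturation at 30 °C; 1 = growth at the plate median or of vehicle wells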
Conditions: growth OD

Measured: normalized growth

NC[C@@H]1O[C@H](O[C@@H]2[C@@H](CO)OC(O[C@@H]3[C@@H](O)[C@H](N)C[C@H](N)[C@H]3OC3O[C@H](CN)[C@@H](O)[C@H](O)[C@H]3N)[C@@H]2O)[C@H](N)[C@@H](O)[C@@H]1O (some centres not stated)
inactive: S. cerevisiae deletion strains, locus YJR075W, strain HOC1, stronger effect = lower value 1.02 | S. cerevisiae deletion strains, locus YKL009W, strain mrt4, stronger effect = lower value 1.06 | S. cerevisiae deletion strains, locus YKL068W, stronger effect = lower value 1.01 | S. cerevisiae deletion strains, locus YKL085W, strain MDH1 (second series), stronger effect = lower value 1.01 | S. cerevisiae deletion strains, locus YKL085W, strain MDH1, stronger effect = lower value 1.01 | S. cerevisiae deletion strains, locus YKL160W, strain elf1, stronger effect = lower value 1.02 | S. cerevisiae deletion strains, locus YKL190W, strain CNB1, stronger effect = lower value 1 | S. cerevisiae deletion strains, locus YKR001C, strain vps1, stronger effect = lower value 1.04 | S. cerevisiae deletion strains, locus YKR026C, strain gcn3, stronger effect = lower value 1.03 | S. cerevisiae deletion strains, locus YKR091W, strain srl3, stronger effect = lower value 1.02 | S. cerevisiae deletion strains, locus YLL001W, strain dnm1, stronger effect = lower value 1.06 | S. cerevisiae deletion strains, locus YLL026W, stronger effect = lower value 1.02 | S. cerevisiae deletion strains, locus YLL041C, strain sdh2, stronger effect = lower value 1.02 | S. cerevisiae deletion strains, locus YLR027C, strain aat2, stronger effect = lower value 1.01 | S. cerevisiae deletion strains, locus YLR039C, strain RIC1, stronger effect = lower value 0.973 | S. cerevisiae deletion strains, locus YLR058C, strain SHM2, stronger effect = lower value 1 | S. cerevisiae deletion strains, locus YLR102C, strain apc9, stronger effect = lower value 1.02 | S. cerevisiae deletion strains, locus YLR113W, strain HOG1, stronger effect = lower value 0.981 | S. cerevisiae deletion strains, locus YLR221C, strain rsa3, stronger effect = lower value 1.04 | S. cerevisiae deletion strains, locus YLR258W, strain gsy2, stronger effect = lower value 1.01 | S. cerevisiae deletion strains, locus YLR262C, strain YPT6 (second series), stronger effect = lower value 1.03 | S. cerevisiae deletion strains, locus YLR262C, strain YPT6, stronger effect = lower value 1.02 | S. cerevisiae deletion strains, locus YLR268W, strain sec22, stronger effect = lower value 1.05 | S. cerevisiae deletion strains, locus YLR320W, strain mms22, stronger effect = lower value 1.05 | S. cerevisiae deletion strains, locus YLR330W, strain CHS5, stronger effect = lower value 0.996 | S. cerevisiae deletion strains, locus YLR342W, strain FKS1 (second series), stronger effect = lower value 1.03 | S. cerevisiae deletion strains, locus YLR342W, strain FKS1, stronger effect = lower value 1.03 | S. cerevisiae deletion strains, locus YLR357W, strain rsc2, stronger effect = lower value 1.04 | S. cerevisiae deletion strains, locus YLR370C, strain arc18, stronger effect = lower value 1.04 | S. cerevisiae deletion strains, locus YLR371W, strain rom2, stronger effect = lower value 1.02 | S. cerevisiae deletion strains, locus YLR384C, strain iki3, stronger effect = lower value 1.03 | S. cerevisiae deletion strains, locus YLR418C, strain cdc73, stronger effect = lower value 1.04 | S. cerevisiae deletion strains, locus YML016C, strain PPZ1, stronger effect = lower value 1.01 | S. cerevisiae deletion strains, locus YML032C, strain rad52, stronger effect = lower value 1.02 | S. cerevisiae deletion strains, locus YML120C, strain ndi1, stronger effect = lower value 1.05 | S. cerevisiae deletion strains, locus YML124C, strain tub3, stronger effect = lower value 1.01 | S. cerevisiae deletion strains, locus YMR058W, strain fet3, stronger effect = lower value 1.03 | S. cerevisiae deletion strains, locus YMR078C, strain ctf18, stronger effect = lower value 1.04 | S. cerevisiae deletion strains, locus YMR125W, strain sto1, stronger effect = lower value 1.04 | S. cerevisiae deletion strains, locus YMR129W, stronger effect = lower value 1.02 | S. cerevisiae deletion strains, locus YMR205C, strain PFK2, stronger effect = lower value 1.03 | S. cerevisiae deletion strains, locus YMR223W, strain ubp8, stronger effect = lower value 1 | S. cerevisiae deletion strains, locus YMR231W, strain pep5, stronger effect = lower value 1.03 | S. cerevisiae deletion strains, locus YMR263W, strain SAP30, stronger effect = lower value 1.01 | S. cerevisiae deletion strains, locus YMR307W, strain GAS1, stronger effect = lower value 1.1 | S. cerevisiae deletion strains, locus YNL067W, strain RPL9B, stronger effect = lower value 1.02 | S. cerevisiae deletion strains, locus YNL071W, strain lat1, stronger effect = lower value 1.03 | S. cerevisiae deletion strains, locus YNL128W, strain TEP1, stronger effect = lower value 1.02 | S. cerevisiae deletion strains, locus YNL153C, strain GIM3, stronger effect = lower value 1 | S. cerevisiae deletion strains, locus YNL183C, strain NPR1, stronger effect = lower value 0.944 | S. cerevisiae deletion strains, locus YNL209W, strain ssb2, stronger effect = lower value 1.03 | S. cerevisiae deletion strains, locus YNL233W, strain BNI4, stronger effect = lower value 0.985 | S. cerevisiae deletion strains, locus YNL248C, strain rpa49, stronger effect = lower value 0.992 | S. cerevisiae deletion strains, locus YNL250W, strain rad50, stronger effect = lower value 1 | S. cerevisiae deletion strains, locus YNL271C, strain bni1, stronger effect = lower value 1.02 | S. cerevisiae deletion strains, locus YNL298W, strain CLA4, stronger effect = lower value 1.01 | S. cerevisiae deletion strains, locus YNL307C, strain MCK1, stronger effect = lower value 1.02 | S. cerevisiae deletion strains, locus YNL322C, strain KRE1 (second series), stronger effect = lower value 1.04 | S. cerevisiae deletion strains, locus YNL322C, strain KRE1, stronger effect = lower value 0.997 | S. cerevisiae deletion strains, locus YNR049C, strain mso1, stronger effect = lower value 1.03 | S. cerevisiae deletion strains, locus YNR052C, strain pop2, stronger effect = lower value 1.01 | S. cerevisiae deletion strains, locus YOL006C, strain TOP1, stronger effect = lower value 0.979 | S. cerevisiae deletion strains, locus YOL012C, strain htz1 0.869 | S. cerevisiae deletion strains, locus YOL147C, strain pex11, stronger effect = lower value 1.01 | S. cerevisiae deletion strains, locus YOR001W, strain rrp6, stronger effect = lower value 0.982 | S. cerevisiae deletion strains, locus YOR061W, strain CKA2, stronger effect = lower value 1.01 | S. cerevisiae deletion strains, locus YOR069W, strain VPS5, stronger effect = lower value 1 | S. cerevisiae deletion strains, locus YOR070C, strain gyp1, stronger effect = lower value 1.03 | S. cerevisiae deletion strains, locus YOR080W, strain dia2, stronger effect = lower value 1.03 | S. cerevisiae deletion strains, locus YOR083W, strain WHI5, stronger effect = lower value 1.02 | S. cerevisiae deletion strains, locus YOR106W, strain vam3, stronger effect = lower value 1.04 | S. cerevisiae deletion strains, locus YOR136W, strain idh2, stronger effect = lower value 1.01 | S. cerevisiae deletion strains, locus YOR144C, strain elg1, stronger effect = lower value 1.02 | S. cerevisiae deletion strains, locus YOR184W, strain ser1, stronger effect = lower value 1.03 | S. cerevisiae deletion strains, locus YOR231W, strain MKK1, stronger effect = lower value 1.01 | S. cerevisiae deletion strains, locus YOR265W, strain rbl2, stronger effect = lower value 1.02 | S. cerevisiae deletion strains, locus YOR270C, strain vph1, stronger effect = lower value 1.06 | S. cerevisiae deletion strains, locus YOR290C, strain snf2, stronger effect = lower value 1.04 | S. cerevisiae deletion strains, locus YOR316C, strain cot1, stronger effect = lower value 1.03 | S. cerevisiae deletion strains, locus YPL051W, strain arl3, stronger effect = lower value 1.01 | S. cerevisiae deletion strains, locus YPL055C, strain LGE1, stronger effect = lower value 0.973 | S. cerevisiae deletion strains, locus YPL078C, strain atp4, stronger effect = lower value 1.01 | S. cerevisiae deletion strains, locus YPL106C, strain sse1, stronger effect = lower value 1.01 | S. cerevisiae deletion strains, locus YPL240C, strain hsp82, stronger effect = lower value 1.03 | S. cerevisiae deletion strains, locus YPL241C, strain CIN2, stronger effect = lower value 0.998 | S. cerevisiae deletion strains, locus YPL256C, strain CLN2, stronger effect = lower value 0.997 | S. cerevisiae deletion strains, locus YPR119W, strain clb2, stronger effect = lower value 1.02 | S. cerevisiae deletion strains, locus YPR141C, strain kar3, stronger effect = lower value 1.02 | S. cerevisiae deletion strains, locus YPR163C, strain tif3, stronger effect = lower value 1.03 | S. cerevisiae deletion strains, locus YPR167C, strain met16, stronger effect = lower value 1.02 | S. cerevisiae deletion strains, strain wtn01, stronger effect = lower value 1.03 | S. cerevisiae strains, strain wild type, stronger effect = lower value 1.01
